The supplement of paper PMC6555819

System: VDR homodimer (NR concentration 270 nM)
Experiment: PBM binding z-score (relative to random genomic background probes); higher = stronger binding; sequences stand for … in GC…GCGATTGACAGCGTAGAATGAAGG
Summary of the method: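 Probes were double-stranded and carried 34-nt variable regions with direct-repeat seeds, single-nucleotide variants, half-site ablations and random human genomic background sequences, printed on custom Agilent 4×180K protein-binding microarrays. Arrays were incubated 1 h with ligand-free nuclear receptor dimers in PBS pH 7.4, 2% milk, 0.02% Triton X-100, 1 mM DTT, 0.2 mg/mL BSA and 0.4 mg/ml salmon testes DNA. Antibodies against each partner (one per run) detected binding, and scanned fluorescence was regression-normalized. Binding z-scores use the random background probes as reference.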

| Sequence | PBM binding z-score |
| --- | --- |
| CCGAGTAGATTATGGGGCATTCAGGCAACGGTGA | -0.481 |
| CGTCAAAGATCAACTAAGGTAACGTAAAGCACGC | 0.342 |
| ACTATTAGCTGAGACGAGGGCAACCGATAGGTTG | 0.999 |
| ATCTCTAGGTAAGAATCAGTTCAGTGAAGAACGC | 1.52 |
| CTAGAAAGGTCGTGCTCAGGTGAGTATACCAAAC | 0.842 |
| TATTGTAGATCAACAGGAGGTTAAGAAAGATCGA | 0.107 |
| CCTGCTAGGTCAATGTTCAGCTAAAGCAGCTCGC | 0.0912 |
| TCATATAGGTACATGCTAGGTGAAAGTCCGATCT | 0.987 |
| TTTCGGAGGACACGAAAGGTCAGAGCTCGACATC | 1.04 |
| CAGCCTAGGTCAGGGCCAGTCTAGGAGGAACGTT | -0.275 |
| TTACCAAGATGAAGGTCGTTGATCCCTCTGTAGA | 0.756 |
| TTACCAAGGTGAGCAGAGGTCGTTGATCCAACTC | 1.28 |
| TCATATAGGTAAACAGGTTAAAGTCCGTAAGTTA | 1.01 |
| TCGAGTAGGTTAGTCTGGGCATTCAGCCAACATA | -0.466 |
| GCTCGGAGGACAAGGTCAGAGCATTGTCCGTAGA | 0.838 |
| GATACAGGGTCAGCTAGAGGACAGAGTATGGAAA | 0.873 |
| ACTAGCAGGCCAAGTTTCGGTCACTCAAACAAAG | -0.0934 |
| AGTACAGGGTCATCGTAGGCCAGAGTACGCACAG | 3.92 |
| ATCTCTCGGTAACCAAGTTCAGTGAATGCCGAAC | 2.26 |
| GATACAGGGTCAGCTAGAGGCCAGAGTGTGGAAA | 0.787 |
| TAGCCTAGGTCAGATCGGGCCAGTAGACGCTATA | -0.53 |
| CGTCCAAGGTTATAGGAGGTCAGTGAAGACAGAT | 2.1 |
